# Results with a measured potency or affinity are listed apart. The source made the active and inactive calls.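 The calls were made as follows: active = every repeat run showing a signal drop whose fitted half-maximal concentration is at most twice the top tested concentration; inconclusive = repeat runs disagree, or flat partial drop, or poor fit; inactive = the rest.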
# Test: HEK293T cytotoxicity, dose response, cytotoxicity control for miR-122 modulator project, cell-based, activator set, cherry-pick (AID 720690)
row,SMILES,outcome
1,CO[C@H]1CN(C)C(=O)c2ccc(NS(C)(=O)=O)cc2OC[C@H](C)N(C(=O)CN(C)C)C[C@H]1C,inactive
2,CN1C(=O)c2cc(NC(=O)c3cccc(F)c3)ccc2OC[C@H]2O[C@H](CC(=O)O)CC[C@H]21,inactive
3,C/C=C/c1ccc([C@@H]2[C@H](CO)N[C@H]2CN(CC)C(=O)CN2CCOCC2)cc1,inactive
4,C/C=C/c1ccc2c(c1)O[C@H](CN(C)C(=O)c1cnccn1)[C@H](C)CN([C@H](C)CO)S2(=O)=O,inactive
5,COc1cccc(COc2cc3ccccc3nc2C)c1,inactive
6,CC(C)NC(=O)N1[C@H](CO)[C@@H](c2ccccc2)[C@@H]1CNC(=O)CN(C)C,inactive
7,CCCNC(=O)C[C@@H]1CC[C@H]2[C@@H](COc3ccc(NC(=O)c4ccc(C(F)(F)F)cc4)cc3C(=O)N2C)O1,inactive
8,C[C@H](CO)N1C[C@H](C)[C@H](CN(C)CC2CCCCC2)OCCCC[C@H](C)Oc2ccc(NC(=O)Nc3cccc4ccccc34)cc2C1=O,inactive
9,COc1cccc(NC(=O)Nc2ccc3c(c2)C(=O)N(C)C[C@@H](OC)[C@@H](C)CN[C@H](C)CO3)c1,inactive
